Assay results reported in the supplement of paper PMC12024424.
Structures can show the parent of a compound that is named as a salt.

System: Staphylococcus aureus Sa2 (MRSA, cystic fibrosis isolate)
Test: growth reduction vs untreated control (viable cell count); higher = stronger antibacterial activity; extreme values may be limits of the assay
Conditions: 0.1 mM; 24 h
Procedure: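 Single-dose screen of the MedChem Express Drug Repurposing Library (0.1 mM, 1% DMSO) against planktonic MRSA S. aureus Sa2 (CF isolate) in TSB in 96-well plates, 37 °C aerobic, 24 h. Assays were run in triplicate and repeated twice.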

SMILES	growth reduction
CC(C(=O)O)c1ccc2c(c1)CC(=O)c1ccccc1S2 (stereo not drawn) [Zaltoprofen]	98%
Oc1c(Cl)cc(Cl)cc1Sc1cc(Cl)cc(Cl)c1O [Bithionol]	100%
CN1CC[C@@H](NC(=O)Nc2ccc(C#N)cc2)C[C@@H]1c1nc2ccccc2[nH]1 [Glasdegib]	98%
Cc1ccc2c(=O)c3cccc(CC(=O)O)c3oc2c1C [Vadimezan]	100%
CCCCCCCCCCCCCCCCOP(=O)([O-])OCC[N+](C)(C)C [Miltefosine]	100%
CC[C@H](C)C(=O)O[C@H]1C[C@@H](C)C=C2C=C[C@H](C)[C@H](CC[C@@H]3C[C@@H](O)CC(=O)O3)[C@H]21 [Lovastatin]	100%
COc1cc2/c(=N/c3ccc(Br)cc3F)nc[nH]c2cc1OCC1CCN(C)CC1 [Vandetanib]	100%
NC(=O)N1CCC(CC(=O)N2CCC([C@H]3c4ncc(Br)cc4CCc4cc(Cl)cc(Br)c43)CC2)CC1 [Lonafarnib]	96%
Oc1c(I)cc(Cl)c2cccnc12 [Clioquinol]	100%
C[C@H]1O[C@@H](n2cc(F)c(=O)[nH]c2=O)[C@H](O)[C@@H]1O [Doxifluridine]	100%
CCCCCCCCCCCC[N+](C)(C)CCOc1ccccc1 [Domiphen (bromide)]	100%
Cc1cc(SCc2sc(-c3ccc(C(F)(F)F)cc3)nc2C)ccc1OCC(=O)O	100%
CN[C@H]1CN(c2ccc3c(=O)c(C(=O)O)cn(-c4nccs4)c3n2)C[C@@H]1OC [Voreloxin (Hydrochloride)]	100%
